Test results: ChEMBL document CHEMBL1157539, “Thousands of chemical starting points for antimalarial lead identification” (Nature, 2010)

Tested on: Plasmodium falciparum
Experiment: GSK_TCMDC: Inhibition of Plasmodium falciparum 3D7 in whole red blood cells, using parasite LDH activity as an index of growth. Test compounds present at 2uM
Assay type: functional

SMILES	Inhibition
CN(C)C(=O)c1ccc(CN(Cc2ccc3c(c2)OCCO3)Cc2ccc3c(c2)OCO3)cc1	89%
Cc1ncccc1C(=O)Nc1ccc(-c2cccc(-c3nc4cccc(C)c4[nH]3)c2)cc1	95%
Cc1cc(Nc2ncc(C#N)c(Nc3ccccc3C(N)=O)n2)ccc1N1CCN(C)CC1.Cl	94%
CCCn1c(Sc2ccc(C#N)c([N+](=O)[O-])c2)nnc1-c1ccc(OC)cc1	94%
Cc1ccc2nc(C)cc(Nc3ccccc3O)c2c1.Cl	96%
CCC1(CC)CN(c2ccccc2)c2ccc(O)cc2S(=O)(=O)C1CC(C)C (stereo not given)	96%
Cl.N=C(N)NN=Cc1ccc2c(c1)Cc1ccccc1-2	100%
Cl.O=C(/C=C/c1cccc(Cl)c1)Nc1ccc2nc(CN3CCCC3)ccc2c1	99%
Cc1cc(N2CCCC2)nc(Nc2ccc(NC(=O)c3ccco3)cc2)n1	100%
CC(C)(C)CN1C(=O)C(c2ccccc2)(c2ccccc2)N=C1N.O=CO	98%
CCc1cc(N2CCN(c3ccccc3F)CC2)nc(SCc2ccc(C(=O)NC3CC3)o2)n1	90%
Cc1cccc2nc(-c3cccc(-c4ccc(NC(=O)Nc5ccsc5)cc4)c3)[nH]c12	100%
Cc1ccc2[nH]c(C3CCCNC3)c(-c3ccncc3)c2c1 (stereo not given)	100%
O=C(c1cc(C(=O)NC2CCCCC2)c(=O)n(C2CCCCC2)c1)c1cc(F)ccc1O	99%
CCN(c1cc(C)nc(Nc2ccc(Cl)cc2)n1)[C@H]1CCN(Cc2ccccc2)C1	94%
